# Assay results reported in PubChem BioAssay (NCATS).
# Inconclusive results are not listed. Entries that show only a call come without a potency. A number with no mark means an inactive call. Activity calls are given as the source filed them. Calls follow the shape of the dose curve; as a rule, active = well fitted inhibition curve with a large enough effect; inconclusive = small, poorly fitted or top-dose-only effect; inactive = flat fitted curve, though single readings scatter.
# Test system: Zika virus NS2B-NS3 protease
# Experiment: Primary screen GU AMC qHTS for Zika virus inhibitors (AID 1347154); also: nearly all actives have a fitted effect of over 70% in size
# Details: Zika NS2B-NS3 unlinked protease, AMC fluorogenic substrate; series mostly up to 54.1 µM
# In short: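 Unlinked Zika NS2B hydrophilic domain–NS3 protease complex at 25 nM in 10 mM Tris-HCl pH 8.0, 0.01% Tween 20, with an AMC peptide substrate. Fluorescence change (340/450 nm) over 15 min at room temperature, normalized to controls, fitted to 4-parameter Hill.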
SMILES,"activity change, negative = inhibition",Potency
O=c1[nH]c(=O)c2[nH]c(=O)[nH]c2[nH]1,-2.36% [at 6.83 µM],
C[C@H](N)[C@H](O)c1cccc(O)c1,,inactive
NC(=O)N/N=C/c1ccc([N+](=O)[O-])o1,,inactive
CC(=O)Oc1c(C)c(C)c2c(c1C)CC[C@@](C)(CCC[C@H](C)CCC[C@H](C)CCCC(C)C)O2,,inactive
CCC(=O)Nc1ccc(O)cc1,,inactive
C[C@@H]1CCN(C(=O)[C@H](CCCN=C(N)N)NS(=O)(=O)c2cccc3c2NC[C@H](C)C3)[C@@H](C(=O)O)C1,,inactive
O=C1O[C@H]([C@@H](O)CO)C(O)=C1O,,inactive
NS(=O)(=O)c1cc2c(cc1C(F)(F)F)NC(Cc1ccccc1)NS2(=O)=O (centres undefined),,inactive
Cc1ccc(C(C)C)cc2c(C)ccc1-2,,inactive
CC1(C)CO[C@@H](CC(=O)O)CN1,,inactive
CCN(CC)CCSC(=O)C(c1ccccc1)c1ccccc1,,inactive
C[C@@H]1CC[C@@]2(OC1)O[C@H]1C[C@H]3[C@@H]4CC[C@H]5C[C@@H](O)CC[C@]5(C)[C@H]4CC(=O)[C@]3(C)[C@H]1[C@@H]2C,-4.75% [at 4.99 µM],
C[C@H]1O[C@H](O[C@H]2[C@H](O)[C@@H](O)[C@@H](O[C@H]3[C@H](O)[C@@H](O)[C@H](O)O[C@@H]3CO)O[C@@H]2CO)[C@H](O)[C@@H](O)[C@@H]1N[C@H]1C=C(CO)[C@@H](O)[C@H](O)[C@H]1O,,inactive
Cc1ncc(COP(=O)(O)O)c(C=O)c1O,,inactive
O=C(O)Cc1sc(-c2ccccc2)nc1-c1ccc(Cl)cc1,,inactive
CC(C)(C)[C@]1(O)CCN2C[C@H]3c4ccccc4CCc4cccc(c43)[C@@H]2C1,,inactive
[O-][n+]1cccc(CO)c1,,inactive
CCN(CC)CCNC(C(=O)OCCC(C)C)c1ccccc1 (centres undefined),,inactive
CCCCCCCCCCCCCCCC(=O)NCCO,,inactive
COc1cc(C(=O)N2CCOCC2)cc(OC)c1OC,,inactive

SMILES,"activity change, negative = inhibition",Potency
CC1(C)[C@@H]2CC[C@@]1(C)C(=O)C2,,inactive
CC(COc1ccccc1)NC(C)C(O)c1ccc(O)cc1 (centres undefined),,inactive
Nc1ccc(S(=O)(=O)Nc2nccs2)cc1,,inactive
CCCCC(CC)COC(=O)c1ccccc1O (centres undefined),,inactive
O=c1cc(CO)occ1O,,inactive
N[C@@H](CSCCCO)C(=O)O,,inactive
CN1CCCCC1CCN1c2ccccc2Sc2ccc(S(C)=O)cc21 (centres undefined),,inactive
CC(C)(C)NCC(O)COc1ccc(NC(=O)NC2CCCCC2)cc1 (centres undefined),,inactive
O=C1OC(OC(=O)c2cccnc2Nc2cccc(C(F)(F)F)c2)c2ccccc21 (centres undefined),,inactive
CC(=O)Nc1ccc(/C=N/NC(N)=S)cc1,,inactive
OCC(CO)N[C@H]1C[C@](O)(CO)[C@@H](O)[C@H](O)[C@H]1O,,inactive
NS(=O)(=O)c1cc2c(cc1Cl)NC(CSCc1ccccc1)=NS2(=O)=O,,inactive
O=C(O)[C@@H]1CSCN1,,inactive
CN1[C@@H]2CC(OC(=O)[C@H](CO)c3ccccc3)C[C@H]1[C@@H]1O[C@@H]12 (some centres undefined),,inactive
CC(C)(C)C(=O)NCCCC(=O)O,,inactive
CC1(C)OC(=O)NC1=O,,inactive
Nc1ccc(S(=O)(=O)Nc2ccccc2)cc1,,inactive
CC1(C)S[C@@H]2[C@H](NC(=O)Cc3ccccc3)C(=O)N2[C@H]1C(=O)O (tested in a mixture with another compound),,inactive
O=Cc1ccccc1C=O,,inactive
